Data on 20 molecules can be found in PubChem BioAssay (NCI).

This is part of a sample that, as a whole, favours compounds with a hit. Of some 79,000 tested, about 15% had one in any assay. Values without a mark were called inactive. Active and inactive are the calls of the source. Rule as the data show it: active = growth inhibition above about 70%; inactive = the rest. Where a SMILES comes first, the peptide text is derived from it. The star is where a group is joined. Boc = CC(C)(C)OC(=O)*; NHNH2 = NN*

Experiment [1] can be described thus: NCI Yeast Anticancer Drug Screen. Data for the rad50 strain (AID 155).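 Also: 0% = growth of vehicle-only cultures of the same strain.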 Conditions: S. cerevisiae rad50 strain growth inhibition; at 50.0 µM; active compounds read high. Put shortly:
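Relative growth inhibition (compound vs vehicle) was measured in yeast with a defined repair-gene alteration.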

A short description of experiment [2]: NCI Yeast Anticancer Drug Screen. Data for the mec2-1 strain (AID 157). Conditions: S. cerevisiae mec2-1 strain, at 50.0 µM, active compounds read high. Put shortly:
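Vehicle-treated cultures served as reference for growth inhibition of compound-exposed mec2-1 yeast.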

Experiment [3] can be described thus: NCI Yeast Anticancer Drug Screen. Data for the sgs1 mgt1 strain (AID 161).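 Also: 0% = growth of cultures given vehicle only.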 Conditions: S. cerevisiae sgs1 mgt1 strain, at 50.0 µM, active compounds read high. Put shortly: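 Read-out: growth inhibition vs vehicle controls. Cells: mutant yeast strain deficient in DNA damage repair.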
The nature of experiment [4]: NCI Yeast Anticancer Drug Screen. Data for the cln2 rad14 strain (AID 165).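 Also: 0% = growth equal to vehicle treated cultures.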 Conditions: S. cerevisiae cln2 rad14 strain, at 50.0 µM, active compounds read high. In short, it runs like this: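 Each compound was tested on cln2 rad14 yeast. Inhibition of growth was calculated against vehicle-exposed controls.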
Experiment [5] can be described thus: NCI Yeast Anticancer Drug Screen. Data for the bub3 strain (AID 167). Conditions: S. cerevisiae bub3 mutant strain, at 50.0 µM, active compounds read high. In short, it runs like this:
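Screening used yeast with an engineered genetic alteration affecting cell cycle control. Compound-exposed cultures were compared with vehicle cultures, and reduced growth was taken as inhibition.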

Experiment [6] in a line: NCI Yeast Anticancer Drug Screen. Data for the mlh1 rad18 strain (AID 175). Conditions: S. cerevisiae mlh1 rad18 strain growth inhibition; at 50.0 µM; active compounds read high. In short, it runs like this:
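Vehicle-treated cultures served as the reference for growth inhibition in a yeast strain carrying DNA damage repair alterations exposed to each compound.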

`CC12CC(=O)NN=C1c1ccccc1C2` (stereo not given): the growth inhibition is 4.35% in experiment [1]; -10.8% in experiment [2]; 18.1% in experiment [3]; 29.6% in experiment [4]; -6.8% in experiment [5]; -2.8% in experiment [6].
On to `COc1c2ccoc2c(S(=O)(=O)Nc2ccc(Cl)cc2)c2oc(C)cc(=O)c12`, for which the growth inhibition in experiment [1] was 4.7%; in experiment [2] it was -29.9%; in experiment [3], -13.9%; in experiment [4], -8.15%; in experiment [5] it was -11.8%; in experiment [6], -24.8%.
Take `CCOC(=O)C(CCC(=O)OC)C(=O)OCC`: the growth inhibition in experiment [1] is -2.45%; in experiment [2] it was -1.75%; in experiment [3] it was -32.5%; in experiment [4] it was -28.2%; in experiment [5] it was -5.25%; in experiment [6], 1.6%.
As to `C=CCCC1CC(OCC)OC(CCC=C)O1` (stereo not given), the growth inhibition is 16.9% in experiment [1]; 1.15% in experiment [2]; 1.25% in experiment [3]; -24.8% in experiment [4]; -6.3% in experiment [5]; 13.8% in experiment [6].
With `CCC(C)C(NC(=O)C(Cc1c[nH]c2ccccc12)NC(=O)OC(C)(C)C)C(=O)NN` (stereo not drawn) (Boc-Trp-Ile-NHNH2; configuration not given here), the growth inhibition in experiment [1] was 24.8%; in experiment [2], 3.7%; in experiment [3], 8.5%; in experiment [4], 15.4%; in experiment [5], -4.35%; in experiment [6] it was 15.6%.
Regarding `Cc1ncc(C(N)=O)c(N)n1`, the growth inhibition in experiment [1] was 21%; in experiment [2] it was -2.05%; in experiment [3], -11.6%; in experiment [4], -42%; in experiment [5] it was -13.6%; in experiment [6], 8.3%.
As for `CN(C)CC(O)CNC(=O)Nc1ccccc1` (stereo not given), the growth inhibition was 0.6% in experiment [1]; 14.2% in experiment [2]; 12.7% in experiment [3]; 0.35% in experiment [4]; -0.05% in experiment [5]; -42.8% in experiment [6].
As for `CCC1CCC(C(C)(C)C)C(=O)C1` (stereo not given), the growth inhibition in experiment [1] was 6.45%; in experiment [2], 1.75%; in experiment [3], 2.55%; in experiment [4], -11.3%; in experiment [5], 3.7%; in experiment [6] it was -4%.
As to `CCCCCCCOC(=O)C(CC)CC`, the growth inhibition in experiment [1] was 6.8%; in experiment [2] it was -6.45%; in experiment [3] it was 5.45%; in experiment [4] it was 2.85%; in experiment [5], 2.65%; in experiment [6] it was 6.45%.
With `CCCCCCCCCCCCCCCCNc1nc(=O)n(C2CC(O)C(COP(=O)(O)OC3CC(n4cc(F)c(=O)[nH]c4=O)OC3CO)O2)cc1F` (stereo not given), the growth inhibition in experiment [1] is -2.05%; in experiment [2] it was -6.05%; in experiment [3], -25.9%; in experiment [4], 0.95%; in experiment [5], -42.6%; in experiment [6], -31.6%.
`O=C(O)c1ccccc1NC(C(=O)O)c1ccccc1` (stereo not given): the growth inhibition in experiment [1] was -13.1%; in experiment [2], -4.25%; in experiment [3] it was -27.4%; in experiment [4] it was 9.1%; in experiment [5] it was -18.9%; in experiment [6], -11.7%.
For the molecule `Nc1ccn(C2CC(F)C(CO)O2)c(=O)n1` (stereo not given), the growth inhibition was 19.6% in experiment [1]; 11.2% in experiment [2]; 17.2% in experiment [3]; 1.5% in experiment [4]; 7% in experiment [5]; -1.8% in experiment [6].
On to `COc1ccc(/C=C2/SC(=Nc3ccccc3)N(NC(=O)Cc3ccccc3)C2=O)cc1`, for which the growth inhibition in experiment [1] is -22.7%; in experiment [2] it was -14.2%; in experiment [3], 13.7%; in experiment [4], -16.6%; in experiment [5], -26.6%; in experiment [6], -22.2%.
As to `Cc1ccc2sc3cc(=O)cc(C)c-3nc2c1`, the growth inhibition was 14.7% in experiment [1]; 0.7% in experiment [2]; -15.1% in experiment [3]; 8.35% in experiment [4]; 38.4% in experiment [5]; 25.4% in experiment [6].
As to `O=C(O)c1ccccc1Sc1ccc([N+](=O)[O-])cn1`, the growth inhibition in experiment [1] is 33.2%; in experiment [2], 5.1%; in experiment [3], 2.15%; in experiment [4], -15.8%; in experiment [5] it was 6.4%; in experiment [6], 44.7%.
`CC(Cc1ccccc1)NC(=O)CCCN1C(=O)c2ccccc2C1=O` (stereo not given): the growth inhibition in experiment [1] was -2.55%; in experiment [2] it was 1%; in experiment [3] it was -10.7%; in experiment [4], -37.8%; in experiment [5] it was 6.4%; in experiment [6], -5.15%.
`O=C1/C(=C/c2ccc3c(c2)OCO3)CCC1CN1CCOCC1` (stereo not given): the growth inhibition in experiment [1] is 91.2% (active); in experiment [2], 94.1% (active); in experiment [3], 90.8% (active); in experiment [4], 92.7% (active); in experiment [5] it was 90.2% (active); in experiment [6] it was 90.5% (active).
Turning to `C=Cc1ccc(S(N)(=O)=O)cc1`, the growth inhibition was -7.45% in experiment [1]; 15.4% in experiment [2]; -7.55% in experiment [3]; -16.6% in experiment [4]; -12.7% in experiment [5]; -2.25% in experiment [6].
As for `Cc1[nH]n(-c2nc(-c3ccccc3)cc(=O)[nH]2)c(=O)c1CCO`, the growth inhibition is -11.8% in experiment [1]; -31.5% in experiment [2]; -25.9% in experiment [3]; 10.8% in experiment [4]; -7.1% in experiment [5]; -13.2% in experiment [6].
Consider `CCC1CCC2c3c([nH]c4ccccc34)C3C(=O)N(c4ccc(OC)cc4)C(=O)C3C2C1` (stereo not given), for which the growth inhibition in experiment [1] is -13.1%; in experiment [2], -10.6%; in experiment [3], 3.5%; in experiment [4], 6.65%; in experiment [5], 2.05%; in experiment [6], 24.4%.
